About 83,000 compounds went through this panel and 20% of them were active in at least one assay; those are over-represented in the sample as a whole.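 Percent growth is the endpoint: 0 to 100 indicates growth inhibition (40 means 60% inhibition), 0 means no net growth, and negative values indicate cell death.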 Values without a mark were called inactive. Active and inactive are the calls of the source. How the source made its calls: active means growth percent below 10; inactive means the rest.

The record followed here is PubChem BioAssay (NCI).

Among the test systems are NCI-H23 lung; NCI-H322M lung; HOP-62 NSCLC; NCI-H460 lung; HOP-92 NSCLC; NCI-H522 lung; A549/ATCC NSCLC; 786-0 renal; COLO 205 colon; DU-145 prostate; K-562 leukemia; MALME-3M melanoma; MDA-MB-231 breast; SF-268 CNS; SF-295 CNS; SF-539 CNS; UACC-257 melanoma; M14 melanoma; HCT-15 colon; RXF 393 renal.
Assay in all cases: NCI-60 one-dose screen, 48 h (100 = growth as untreated, 0 = no growth, -100 = all killed)
Common to all, as to details: 10 µM unless noted

As to `OC(c1ccccc1)c1nnc(SCc2ccccc2)n1Cc1ccccc1` (stereo not drawn), the growth was 98.2% with NCI-H23 lung; 106% in the assay on NCI-H322M lung; 91.5% in the assay with HOP-62 NSCLC; 106% in the assay with NCI-H460 lung; 58.8% with HOP-92 NSCLC; 86.6% in the assay with NCI-H522 lung. Also, the growth with A549/ATCC NSCLC is 94.1%; with 786-0 renal, 95.4%; with COLO 205 colon, 102%; with DU-145 prostate, 108%; in the assay with K-562 leukemia, 84.4%; in the assay with MALME-3M melanoma, 77.3%. Further, the growth in the assay with MDA-MB-231 breast was 103%; with SF-268 CNS, 94.2%; in the assay on SF-295 CNS it was 83.4%; in the assay with SF-539 CNS, 101%; in the assay with UACC-257 melanoma it was 103%; in the assay on M14 melanoma, 88%. Also, the growth in the assay on HCT-15 colon was 88.9%.
As to `COc1nc2c(c(=O)n1C)N=C1c3ccccc3C(=O)C1C(c1ccccc1)N2` (stereo not drawn), the growth with NCI-H23 lung is 94.1%; with NCI-H322M lung it was 104%; in the assay with HOP-62 NSCLC it was 86.9%; in the assay with NCI-H460 lung, 103%; in the assay with HOP-92 NSCLC it was 89.2%; with NCI-H522 lung it was 102%. Also, the growth was 91.5% in the assay with A549/ATCC NSCLC; 84.7% with 786-0 renal; 106% in the assay with COLO 205 colon; 94.6% in the assay on DU-145 prostate; 74.8% with K-562 leukemia; 83.2% in the assay with MALME-3M melanoma. The growth with MDA-MB-231 breast is 89.2%; in the assay with SF-268 CNS, 85.3%; with SF-539 CNS it was 93.7%; in the assay on UACC-257 melanoma, 96.7%; with M14 melanoma, 82.9%; with HCT-15 colon it was 90.5%.
Consider `O=C(Nc1ccc(-c2nc3cc4ccccc4cc3[nH]2)cc1)c1cccc(Br)c1`, for which the growth is 54.1% in the assay with NCI-H23 lung; 41.3% with NCI-H322M lung; 49.9% with HOP-62 NSCLC; 6.74% (active) with NCI-H460 lung; 72.6% in the assay with HOP-92 NSCLC; 16.3% in the assay on NCI-H522 lung. Further, the growth is 27% with A549/ATCC NSCLC; 17.6% in the assay with 786-0 renal; 34.6% with COLO 205 colon; 46.4% in the assay on DU-145 prostate; 26.7% in the assay on K-562 leukemia; 69.2% in the assay on MDA-MB-231 breast. Also, the growth in the assay with RXF 393 renal was 29%; with SF-268 CNS, 37%; in the assay with SF-295 CNS, -36.3% (active); in the assay with SF-539 CNS, 30.8%; in the assay with UACC-257 melanoma it was 42.3%; in the assay on M14 melanoma, 34.2%. Besides, in the assay with HCT-15 colon, the growth is 22.3%.
As to `COc1ccc(-n2c(C(O)c3ccccc3)n[nH]c2=S)cc1` (stereo not drawn), the growth is 101% in the assay on NCI-H23 lung; 102% in the assay with NCI-H322M lung; 92.5% in the assay with HOP-62 NSCLC; 108% in the assay on NCI-H460 lung; 83.6% in the assay on HOP-92 NSCLC; 89.7% with NCI-H522 lung. Besides, the growth was 102% in the assay with A549/ATCC NSCLC; 99.1% with 786-0 renal; 110% in the assay with COLO 205 colon; 113% in the assay with DU-145 prostate; 99.3% in the assay on K-562 leukemia; 94.9% in the assay on MALME-3M melanoma. Further, the growth in the assay on MDA-MB-231 breast is 92.2%; in the assay on SF-268 CNS it was 95.9%; with SF-539 CNS, 101%; in the assay with UACC-257 melanoma, 90.4%; in the assay with M14 melanoma it was 90%; with HCT-15 colon, 107%.
As for `CCCCc1c(CCC)c(=N)c2ccccc2n1C`, the growth in the assay with NCI-H23 lung is 99.2%; with NCI-H322M lung, 85.3%; in the assay on HOP-62 NSCLC, 78%; with NCI-H460 lung, 67.7%; with HOP-92 NSCLC, 48.2%; in the assay with NCI-H522 lung it was 100%. Further, the growth is 69.8% in the assay with A549/ATCC NSCLC; 73.8% with 786-0 renal; 70.5% in the assay on COLO 205 colon; 79.9% with DU-145 prostate; 8.23% (active) in the assay on K-562 leukemia; 43.2% with MDA-MB-231 breast. Moreover, the growth with RXF 393 renal was 90.9%; with SF-268 CNS it was 81.4%; in the assay on SF-295 CNS, 9.89% (active); in the assay on SF-539 CNS, 74.1%; with UACC-257 melanoma, 30.8%; with M14 melanoma, 55.3%. In the assay on HCT-15 colon, the growth is 44.5%.
Regarding `COc1cccc2c(=O)c3c(sc12)c(NCCCNCCO)nc1ccccc13`, the growth in the assay with NCI-H23 lung is 63.1%; with NCI-H322M lung, 53.4%; in the assay with HOP-62 NSCLC it was 44.4%; in the assay on NCI-H460 lung, -75.1% (active); in the assay with HOP-92 NSCLC, 10.2%; in the assay with NCI-H522 lung, 60.9%. The growth in the assay with A549/ATCC NSCLC is 34.5%; in the assay with 786-0 renal, 56.3%; with DU-145 prostate it was 41.4%; with K-562 leukemia it was -46.9% (active); in the assay on MALME-3M melanoma, 81.2%; with MDA-MB-231 breast, 23.9%. Further, the growth with RXF 393 renal is 44.5%; in the assay with SF-268 CNS, 48.2%; in the assay with SF-295 CNS, 73%; in the assay with SF-539 CNS, 64.9%; in the assay with UACC-257 melanoma, 84.5%; with M14 melanoma it was 41.9%. In the assay with HCT-15 colon, the growth was 25.6%.
Take `O=C(Cn1cc(COc2ncnc3c2cnn3-c2ccccc2)nn1)Nc1ccccn1`: the growth was 96.6% in the assay on NCI-H23 lung; 93.6% in the assay on NCI-H322M lung; 91.5% with HOP-62 NSCLC; 101% with NCI-H460 lung; 75.2% with HOP-92 NSCLC; 87.6% in the assay on NCI-H522 lung. Moreover, the growth with A549/ATCC NSCLC is 94.2%; in the assay on 786-0 renal it was 104%; in the assay with DU-145 prostate it was 101%; in the assay with K-562 leukemia it was 96.7%; in the assay with MALME-3M melanoma, 94.5%; in the assay on MDA-MB-231 breast it was 85.2%. Besides, the growth in the assay on RXF 393 renal is 112%; with SF-268 CNS it was 92.9%; with SF-295 CNS, 102%; in the assay with SF-539 CNS it was 89.1%; in the assay on UACC-257 melanoma, 98.4%; with M14 melanoma it was 97.4%. Moreover, the growth with HCT-15 colon was 101%.
For the molecule `Cn1cc(-c2ccc3ncc(-c4ccc(CC(=O)Nc5cc(C(C)(C)C)no5)cc4)nc3c2)cn1`, the growth with NCI-H23 lung is 36.6%; with NCI-H322M lung, 20.6%; in the assay on HOP-62 NSCLC, 42.5%; in the assay with NCI-H460 lung, 22.8%; in the assay with HOP-92 NSCLC, 46.3%; in the assay on NCI-H522 lung it was 41.6%. The growth in the assay on A549/ATCC NSCLC was 33.7%; with 786-0 renal, 39.2%; in the assay on DU-145 prostate it was 34.3%; in the assay with K-562 leukemia, 22.5%; with MALME-3M melanoma, 25%; in the assay on MDA-MB-231 breast, 28.7%. The growth was 32.3% in the assay on RXF 393 renal; 36% in the assay on SF-268 CNS; 47.2% in the assay with SF-295 CNS; 27.3% in the assay on SF-539 CNS; 61.2% with UACC-257 melanoma; 34.6% in the assay on M14 melanoma. In the assay with HCT-15 colon, the growth is 16.3%.
In the case of `COc1ccc(-c2cn[nH]c2-c2cc(OC)c(OC)c(OC)c2)cc1OCc1ccccc1`, the growth is 33.2% with NCI-H23 lung; 49.1% in the assay on NCI-H322M lung; 27.7% with HOP-62 NSCLC; 12.2% with NCI-H460 lung; 31.4% in the assay with HOP-92 NSCLC; -19.7% (active) in the assay on NCI-H522 lung. For the same molecule, the growth in the assay on A549/ATCC NSCLC was 37.7%; with 786-0 renal, 21.5%; with COLO 205 colon, 104%; with DU-145 prostate, 65.2%; in the assay on MALME-3M melanoma, 36.6%; with MDA-MB-231 breast it was 46.1%. The growth in the assay on SF-268 CNS was 27%; in the assay on SF-295 CNS it was -1.63% (active); in the assay on SF-539 CNS, -19.8% (active); with UACC-257 melanoma, 47.6%; in the assay on M14 melanoma, 10.7%; with HCT-15 colon, 23.7%.
